Test results from PubChem BioAssay (NCATS).
Values joined by “and” are separate entries in the source; they are usually repeats but may differ in a detail not shown here. Identical values can stand only once. Results filed as inconclusive are left out. Active and inactive are the calls of the source. Unless noted, the call rests on the fitted dose curve; in most records, active means well fitted curve in the direction sought with a large enough effect; inconclusive means small, poorly fitted or top-dose-only effect, or another doubt; inactive means no such curve, though single readings can be large; an effect the other way counts as inactive or inconclusive.

Assays:
[1] = target: Cellular tumor antigen p53 (Homo sapiens) (UniProt P04637); assay: Primary qHTS for small molecule compounds that upregulate eGFP-tagged delta133p53alpha (in N-terminal) cells. (AID 2060322); details: NCI-H358 eGFP-delta133p53alpha fluorescence, 24 h; activation: active compounds read high; further: nearly all actives have a fitted effect of over 75% in size; further: potency means the concentration at half of the fitted maximal effect;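 on activation: cells pre-induced with doxycycline then dosed without doxycycline; series mostly up to about 56 µM; 0% = DMSO vehicle and 100% = reference activator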
Outline: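 NCI-H358 cells pre-induced 24 h with 10 ng/ml doxycycline for eGFP-delta133p53alpha, plated dox-free and exposed 24 h at 37C to titrated compounds. Fixed, Hoechst-stained; gated GFP peak intensity by laser scanning cytometry, normalized to DMSO (0%) and 57.5 uM 5-azacytidine (100%).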

[2] = target: Aldehyde dehydrogenase, mitochondrial (Homo sapiens) (UniProt P05091); assay: qHTS for Inhibitors of the Aldehyde Dehydrogenase Family (ALDH2) Confirmatory screens (AID 2061303; active means well fitted inhibition curve with a large enough effect; title and protocol of this record describe different tests; further: nearly all actives have a fitted effect of over 45% in size; further: potency means the concentration at half of the fitted maximal effect)
[3] = qHTS for Inhibitors of the Aldehyde Dehydrogenase Family (ALDH1A2, ALDH1A3, ALDH2, ALDH3A1) (AID 2061307); further: nearly all actives have a fitted effect of over 50% in size; on Potency: test system not described further here; potency means the concentration at half of the fitted maximal effect
[4] = target: Aldehyde dehydrogenase, mitochondrial (Homo sapiens) (UniProt P05091); assay: qHTS for Inhibitors of the Aldehyde Dehydrogenase Family (ALDH2) Primary screen (AID 2061308); further: nearly all actives have a fitted effect of over 55% in size; further: potency means the concentration at half of the fitted maximal effect
[5] = target: Retinaldehyde dehydrogenase 3 (Homo sapiens) (UniProt P47895); assay: qHTS for Inhibitors of the Aldehyde Dehydrogenase Family (ALDH1A3) Primary screen (AID 2061315);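 further: plate controls were DMSO vehicle for no effect and reference inhibitor for full effect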
[6] = target: Aldehyde dehydrogenase 1A1 (Homo sapiens) (UniProt P00352); assay: qHTS for Inhibitors of the Aldehyde Dehydrogenase Family (ALDH1A1) Confirmatory screens (AID 2061316); further: nearly all actives have a fitted effect of over 65% in size; further: potency means the concentration at half of the fitted maximal effect
[7] = BET inhibitor-based combinations targeting novel dependencies in MECOM-rearranged (r) AML: OCI-AML3 cell line (AID 2202232); details: Potency: OCI-AML3 viability; further: nearly all actives have a fitted effect of over 35% in size; further: potency means the concentration at half of the fitted maximal effect
Outline: (§1)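 AML cell lines seeded at 500 cells/well, treated with 11-point dose curves for 48 h. Viability by CellTiter-Glo luminescence, normalised to DMSO and empty wells; activity expressed as AUC and per-cell-line Z-transformed AUC.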

[8] = BET inhibitor-based combinations targeting novel dependencies in MECOM-rearranged (r) AML: MV-4-11 cell line (AID 2202233); further: nearly all actives have a fitted effect of over 45% in size; further: potency means the concentration at half of the fitted maximal effect
Outline: (§2)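 Cells at 500/well were exposed for 48 hr to MIPE v5.0 drugs as 11-point dose curves. Viability was read by CellTiter-Glo luminescence and normalized to DMSO and empty-well controls. Activity was expressed as AUC and per-cell-line Z-AUC.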

[9] = BET inhibitor-based combinations targeting novel dependencies in MECOM-rearranged (r) AML: HNT-34 cell line (AID 2202234); further: nearly all actives have a fitted effect of over 35% in size; further: potency means the concentration at half of the fitted maximal effect
Outline: as §2

[10] = BET inhibitor-based combinations targeting novel dependencies in MECOM-rearranged (r) AML: UCSD-AML1 cell line (AID 2202235); further: nearly all actives have a fitted effect of over 40% in size; further: potency means the concentration at half of the fitted maximal effect
Outline: as §2

[11] = BET inhibitor-based combinations targeting novel dependencies in MECOM-rearranged (r) AML: AML-191 cell line (AID 2202236; further: nearly all actives have a fitted effect of over 35% in size; further: potency means the concentration at half of the fitted maximal effect)
Outline: as §1

[12] = BET inhibitor-based combinations targeting novel dependencies in MECOM-rearranged (r) AML: AML-194 cell line (AID 2202237; further: nearly all actives have a fitted effect of over 40% in size; further: potency means the concentration at half of the fitted maximal effect)
Outline: as §1

[13] = target: Retinal dehydrogenase 2 (Homo sapiens) (UniProt O94788); assay: qHTS for Inhibitors of the Aldehyde Dehydrogenase Family (ALDH1A2) Confirmation screens (AID 2061314); further: nearly all actives have a fitted effect of over 65% in size
[14] = BET inhibitor-based combinations targeting novel dependencies in MECOM-rearranged (r) AML: SET-2 cell line (AID 2202231); details: SET-2 AML cells viability, CellTiter-Glo luminescence, 48 h; viability: active compounds read low, concentration not given here; further: nearly all actives have a fitted effect of over 35% in size; further: potency means the concentration at half of the fitted maximal effect;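 on viability: plate controls were DMSO treated cells for no effect and wells without cells for full effect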
Outline: as §1

[15] = target: Retinaldehyde dehydrogenase 3 (Homo sapiens) (UniProt P47895); assay: qHTS for Inhibitors of the Aldehyde Dehydrogenase Family (ALDH1A3) Validation screen (AID 2061312); further: on the % scale 0 is the no-effect control and ±100 the full control effect; nearly all actives have a fitted effect of over 45% in size
[16] = target: Retinaldehyde dehydrogenase 3 (Homo sapiens) (UniProt P47895); assay: qHTS for Inhibitors of the Aldehyde Dehydrogenase Family (ALDH1A3) Confirmatory screens (AID 2061311); further: nearly all actives have a fitted effect of over 60% in size; further: potency means the concentration at half of the fitted maximal effect

Cellular tumor antigen p53 (Homo sapiens), sequence (P04637 whole entry, looked up): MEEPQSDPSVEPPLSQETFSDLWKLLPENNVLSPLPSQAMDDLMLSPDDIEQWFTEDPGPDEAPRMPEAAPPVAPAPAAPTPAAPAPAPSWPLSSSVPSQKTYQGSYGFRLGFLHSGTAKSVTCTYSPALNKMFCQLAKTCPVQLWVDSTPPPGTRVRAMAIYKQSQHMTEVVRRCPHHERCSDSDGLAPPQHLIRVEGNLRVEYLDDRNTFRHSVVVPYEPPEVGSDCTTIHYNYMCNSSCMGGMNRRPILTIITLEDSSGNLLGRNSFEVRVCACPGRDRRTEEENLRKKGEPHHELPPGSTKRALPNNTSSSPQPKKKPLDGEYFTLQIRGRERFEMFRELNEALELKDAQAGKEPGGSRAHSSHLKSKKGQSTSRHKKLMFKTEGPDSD

Cc1ncc(-c2ccnc(Nc3ccc(S(C)(=O)=O)cc3)n2)n1C(C)C
active: Potency [1] 3.06 µM and 2.69 µM | Potency [3] 11.3 µM | Potency [7] 2.35 µM | Potency [8] 0.59 µM | Potency [9] 1.48 µM | Potency [10] 1.32 µM | Potency [11] 1.18 µM | Potency [12] 1.86 µM
inactive: Potency [2] | Potency [4] | Potency [5] | Potency [6]

CN(C)c1cccc(-c2c3c(=O)n(-c4ccccc4Cl)[nH]c3cc(=O)n2C)c1
inactive: activation [1] 5.36% and -13.4% | Potency [2] | Potency [3] | Potency [4] | Potency [13] | viability [14] 110% | Potency [7] | Potency [8] | Potency [9] | Potency [10] | Potency [11] | Potency [12]

Cc1nc2c(C#N)c[nH]n2c(=O)c1C(C)C
inactive: activation [1] 23.5% | Potency [2] | Potency [3] | Potency [4] | Potency [13] | Potency [5] | Potency [6]

CC(C)(Cc1ccccc1)NCC(O)c1ccc(O)c(NS(C)(=O)=O)c1 (stereo not drawn)
inactive: activation [1] -0.955% | Potency [2] | Potency [3] | Potency [4] | Potency [15] | Potency [13] | Potency [6]

COc1cc2nc(N3CCCC3)nc(NCCCCCN3CCCC3)c2cc1OC
inactive: Potency [2] | Potency [3] | Potency [4] | Potency [15] | Potency [13] | Potency [5]
active: Potency [1] 30.6 µM

COc1cc(/C=C/C(=O)O[C@H]2[C@H](OC(=O)/C=C/c3cc(OC)c(O)c(OC)c3)O[C@H](CO[C@@H]3O[C@H](CO)[C@@H](O)[C@H](O)[C@H]3O)[C@@H](O)[C@@H]2O)ccc1O
inactive: activation [1] -3.57% | Potency [2] | Potency [3] | Potency [4] | Potency [13] | Potency [6]

C=C(C)C(=O)O[C@H]1[C@H]2C(=C)C(=O)O[C@@H]2/C=C(\CO)CC/C=C(/C=O)[C@@H]1O
inactive: activation [1] -6.11% | Potency [2] | Potency [3] | Potency [4] | Potency [13]

C/C=C1\[C@H](O[C@@H]2O[C@H](CO)[C@@H](O)[C@H](O)[C@H]2O)OC=C(C(=O)OC)[C@H]1CC(=O)OC[C@H]1O[C@@H](OCCc2ccc(O)cc2)[C@H](O)[C@@H](O)[C@@H]1O
inactive: activation [1] -1.53% | Potency [2] | Potency [3] | Potency [4] | Potency [13]

CC1(C)SCCN(S(=O)(=O)c2ccc(Oc3ccncc3)cc2)[C@H]1C(=O)NO
inactive: activation [1] 20.3% | Potency [2] | Potency [3] | Potency [4] | Potency [13]

CC(C)c1c(-c2cnn(C(C)(C)C)c2)nc2c(C#N)c[nH]n2c1=O
inactive: activation [1] 11.2% | Potency [2] | Potency [3] | Potency [4] | Potency [16] | Potency [5] | Potency [6]

S=C(c1ccc(-c2ccc(Cl)c(Cl)c2)o1)N1CCCCC1
inactive: activation [1] -7.64% | Potency [15] | Potency [5]
active: Potency [2] 2.83 µM | Potency [3] 12.7 µM | Potency [4] 22.4 µM | Potency [6] 5.04 µM

C/C(=N\N=C(N)N)c1cc(NC(=O)CCCCCCCCC(=O)Nc2cc(/C(C)=N/N=C(N)N)cc(/C(C)=N/N=C(N)N)c2)cc(/C(C)=N/N=C(N)N)c1
inactive: Potency [2] | Potency [3] | Potency [4] | Potency [16] | Potency [5] | Potency [6]
active: Potency [1] 26.9 µM

O=C(CCCCCCNC(=O)c1cnc(N(c2ccccc2)c2ccccc2)nc1)NO
inactive: activation [1] 7.34% | Potency [2] | Potency [3] | Potency [4] | Potency [16] | Potency [6]
active: Potency [14] 6.61 µM | Potency [7] 5.9 µM | Potency [8] 2.35 µM | Potency [9] 7.42 µM | Potency [10] 7.42 µM | Potency [11] 7.42 µM | Potency [12] 9.34 µM

O=C1Nc2ccccc2-c2nc3ccccc3c(=O)n2-c2c(O)cccc21
inactive: activation [1] 23.2% | Potency [2] | Potency [3] | Potency [4] | Potency [5]

NC1(c2ccc(NC(=O)c3ccnc(-c4cc(C(=O)O)ccn4)c3)cc2)CC1
inactive: activation [1] 15.7% | Potency [2] | Potency [3] | Potency [4] | Potency [5]

CC1=NN(c2ccccc2)C(=O)C1
active: Potency [2] 12.6 µM | Potency [3] 6.31 µM | Potency [4] 0.794 µM | Potency [16] 8.91 µM | Potency [6] 1.42 µM
inactive: activation [1] -3.42% and 10.7% and -17% | viability [14] 112% | Potency [7] | Potency [8] | Potency [9] | Potency [10] | Potency [12]

CC1(C)CC(=O)c2c(C(F)(F)F)nn(-c3ccc(C(N)=O)c(NC4CCC(OC(=O)CN)CC4)c3)c2C1 (stereo not drawn)
active: Potency [14] 0.263 µM | Potency [7] 0.209 µM | Potency [8] 0.059 µM | Potency [9] 0.209 µM | Potency [10] 0.186 µM
inactive: activation [1] 38.8% and -1.67% | Potency [2] | Potency [3] | Potency [4] | Potency [5] | Potency [6]
